# Measured values taken from ChEMBL document CHEMBL3988442, “University of Dundee, Small-Polar-MMV Screening Library” (2021).
# Screen size: about 69,000 compounds; about 950 (1.4%) showed an effect of 50% or more. The sample as a whole holds a higher share of strong results than the screen did.
# Test system: Mycobacterium tuberculosis
# Test: Cornell M. t heat shock assay; also: in the data most compounds retested in dose-response had high values
# Type: functional, organism-based
# Parameters: dose or concentration left out as unconfirmed
row,Structure (SMILES),Percent Effect
1,CN(C)S(=O)(=O)NCc1cccnc1Oc1ccccc1,-4.23%
2,O=C(NC1CCCN(c2ccc(OC(F)F)cc2)C1)c1cnccn1 (configuration not stated),27.97%
3,Cc1nc(CN2CCO[C@H]3[C@@H](OCc4cccnc4)CC[C@@H]32)cs1.O=C(O)C(F)(F)F.O=C(O)C(F)(F)F,-27.98%
4,CCc1noc(CSc2n[nH]c(-c3ccccn3)n2)n1,92.11%
5,N#Cc1ccc(NC2CCN(c3ncccn3)CC2)cc1C(F)(F)F,101.3%
6,Fc1cnc(N2C[C@@H](OCC3CCOCC3)[C@H]3OCCC[C@H]32)nc1.O=C(O)C(F)(F)F,41.59%
7,CCc1noc(CS(=O)(=O)Cc2ccccc2Cl)n1,95.51%
8,CC(=O)N1CC[C@H]2OCC[C@@]2(C(=O)NCc2cnc(C)cn2)C1,51.19%
9,CCN(Cc1cccc(Cl)c1)Cc1ncc(C(C)(C)C)o1,-28.51%
10,Cc1cnn(CC(C)NCc2nc(-c3ccccn3)no2)c1 (configuration not stated),-11.38%
11,Nc1cc(N2CCCC(COc3ccc(F)cc3)C2)ncn1 (configuration not stated),-15.24%
12,CC(C)N(C)Cc1cnc2n1CCN(S(=O)(=O)c1ccccc1)C2.O=C(O)C(F)(F)F,-26.7%
13,CCn1c(CN(C)Cc2cnc(C)s2)nc2c(F)cccc21,-32.12%
14,COc1ccc(-c2cc3nn(CC(=O)NC(C)C)c(=O)n3c(C)n2)cc1,21.42%
15,O=C(C1CC(F)(F)C1)N1C[C@@H]2CN(CC3CC3)CCO[C@@H]2C1.O=C(O)C(F)(F)F,-22.01%
16,CCc1ncnc2c1CCN(CC(=O)N(C)C)CC2.O=C(O)C(F)(F)F,-2.001%
17,Cn1c(CNCC2CCCN2c2cccnn2)nc2ccccc21 (configuration not stated),3.675%
18,O=C(c1ccc(-c2cccc3c2CCNC3)o1)N1CCOCC1,23.74%
19,CN(Cc1cccc(F)c1)C(=O)CS(=O)(=O)Cc1c(Cl)cccc1Cl,25.49%
20,CCOC1CC2(CCN(C(=O)COC)CC2)c2cc(C)ccc21 (configuration not stated),-4.26%
21,O=C(O)C(F)(F)F.c1csc(NCc2n[nH]c3c2CCN(CC2CC2)C3)n1,-23.28%
22,c1ccc2c(c1)CCN(c1ncnc3sc4c(c13)CCNC4)C2,12.7%
23,Cc1cccc(=O)n1CCCNc1nc(N(C)C)nc2c1CCNC2,44.77%
24,CO[C@H]1C[C@@H]2CN(C(=O)c3cc4ccc(F)cc4[nH]3)C[C@@H]2C1,35.64%

row,Structure (SMILES),Percent Effect
1,CNS(=O)(=O)c1cccc(S(=O)(=O)Nc2ncc(C)s2)c1,68.64%
2,Cc1cc(N(C)CCN(C)C)n2nc(C)cc2n1,-8.3%
3,CC(NCCCN1CCCC1=O)c1cc(Br)ccc1F (configuration not stated),13.95%
4,COC1CCN(C(=O)CC2CCCC2)CC(=O)N(C)c2ccccc21 (configuration not stated),27.7%
5,CN(C)CCN1CCO[C@@H]2CN(C(=O)Cc3ccsc3)CC[C@@H]2C1,50.48%
6,Cc1ncc(CNCC(C)O)c2cc(C(=O)c3ccc(Br)cc3)oc12.Cl (configuration not stated),10.59%
7,CC(C)N(C)Cc1cnc2n1CCN(Cc1ccco1)C2.O=C(O)C(F)(F)F.O=C(O)C(F)(F)F,-12.15%
8,Cc1cnn(CC2CCCN2Cc2ncc(-c3ccc(F)cc3)o2)c1 (configuration not stated),-10.3%
9,Cc1cccc(CN2CCCC3(CCC(=O)N3CCN(C)C)CC2)n1.O=C(O)C(F)(F)F.O=C(O)C(F)(F)F (configuration not stated),-9.93%
10,Cc1ccccc1Oc1ncccc1CNS(=O)(=O)N(C)C,-10.74%
11,Cc1c(Cl)cccc1S(=O)(=O)N1C[C@@H]2CC[C@H](C1)N(C)C2=O,-18.96%
12,CCC1(O)CCCN(c2nc(-c3ccccn3)nc3c2c(C)nn3C)C1 (configuration not stated),100.9%
13,CC(=O)N1CCCC1c1nnn2cc(-c3ccncc3)ccc12.O=C(O)C(F)(F)F (configuration not stated),8.291%
14,Cc1ccc(C(=O)O)cc1-c1cccc(C(C)N(C)C)c1 (configuration not stated),-8.231%
15,Cc1ccc(C(C)N(C)CCS(=O)(=O)CCC(N)=O)cc1 (configuration not stated),68.62%
16,Cc1cc(C(=O)N2CCC3(CC2)CN(CCN(C)C)C(=O)O3)nc(C)n1,14.38%
17,Cn1cnc2ccc(NC(=O)CCCn3cccn3)cc2c1=O,5.614%
18,Cc1cc(N2CCN(C(=O)[C@@H]3C[C@@H]4C=C[C@H]3C4)CC2)cc(C)n1,-20.18%
19,Cc1noc(C2CCN(C(=O)CCc3nccs3)CC2)n1,51.73%
20,O=C(c1ccoc1)N1CCn2cnc(COCC3CC3)c2C1,1.475%
21,CC(Cn1cccn1)NCc1csc(-c2ccsc2)n1 (configuration not stated),22.32%
22,CCOc1ccc(Cl)cc1C1CCCN1.Cl (configuration not stated),-11.35%
23,Cc1ccc2cc(CN(C)Cc3ccccn3)c(=O)[nH]c2c1,-6.108%
